Laboratory results taken from the supplement of paper PMC7156485.

System: TDF
Experiment: H1.0 immunofluorescence intensity relative to DMSO (% of DMSO); higher = stronger H1.0 induction, active = 120 or more
Conditions: concentration: 10 µM; 24 h
In short: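 In 384-well plates holding 800 HCC1569 or TDF cells per well in RPMI with 10% FBS, compounds were tested at 10 µM for 24 h at 37 °C in triplicate. Fixation used 3.7% formaldehyde. Staining used a rabbit anti-H1.0 antibody with an AlexaFluor 647 secondary, plus DAPI. Each value, H1.0 nuclear intensity or cell number, is a median of replicates shown as percent of the plate control, and HCC1569 values were smoothed for positional effects.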
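Further: TDF is a line of transformed human dermal fibroblasts of mesenchymal origin.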

H1.0 immunofluorescence intensity, inactive:
O=C1NC(=O)C(=Cc2ccc3nccnc3c2)S1 [PI 3-Kg Inhibitor] 87.2
CC(=O)c1ccc2c(c1)[C@H](NC(=O)c1ccc(F)c(Cl)c1)[C@H](O)C(C)(C)O2 104
Br.CN1C2CCC1CC(OC(=O)C(O)c1ccccc1)C2 (stereo not drawn) 97.2
COc1ccccc1N1CCN(CCCNc2cc(=O)n(C)c(=O)n2C)CC1.Cl [Urapidil hydrochloride] 92.7
COC(C)(C)CCCC(C)CC=CC(C)=CC(=O)O (stereo not drawn) [Methoprene acid] 98
CS(=O)(=O)O.Cc1c(O)cccc1C(=O)NC(CSc1ccccc1)C(O)CN1CC2CCCCC2CC1C(=O)NC(C)(C)C (stereo not drawn) [Nelfinavir mesylate] 90.6
CN(C)CCCOc1nn(Cc2ccccc2)c2ccccc12 [Benzydamine] 104
CC(N=C(NC#N)Nc1ccncc1)C(C)(C)C (stereo not drawn) [Pinacidil] 89.4
COc1cc(-c2oc3cc(O)cc(O)c3c(=O)c2O)ccc1O [Isorhamnetine] 97.1
CCNC(=O)N1CCN(CCCC(c2ccc(F)cc2)c2ccc(F)cc2)CC1.Cl [Amperozide hydrochloride] 97
C=C(C)C1CCC2(C(=O)O)CCC3(C)C(CCC4C5(C)CCC(O)C(C)(C)C5CCC43C)C12 (stereo not drawn) [Betulinic acid] 96.3
CCCCCCCCCC(=O)NC(CN1CCOCC1)C(O)c1ccccc1.Cl (racemic) 105
CCCCCCCCCCCC=CCC=CCCCC(=O)O [5(Z), 8(Z)-Eicosadienoic acid] 99.9
NC(C(=O)O)C1CC1C(=O)O [(2S,1'S,2'S)-2-(carboxycyclopropyl)glycine] 85.1
Cc1ccc(Nc2nccc(N(C)c3ccc4c(C)n(C)nc4c3)n2)cc1S(N)(=O)=O [Pazopanib] 94.6
O=c1[nH]c(=O)n(C2CC(O)C(CO)O2)cc1I (stereo not drawn) [Idoxuridine] 92.2
COc1cc(C=Cc2ccccc2)oc(=O)c1 [5,6-Dehydrokawain] 99
CN(C)CCC(c1ccc(Cl)cc1)c1ccccn1 (stereo not drawn) [Chlorpheniramine] 96.2
Cl.NCCc1ccc(O)c(O)c1 [Dopamine hydrochloride] 93.5
CS(=O)(=O)O.Cc1ccc(N(CC2=NCCN2)c2cccc(O)c2)cc1 [Phentolamine mesylate] 97.7
COc1cc(Br)c(Nc2nc(-c3c(C)nc4ncccn34)cs2)c(Br)c1 108
COC(=O)C1C2CC3c4[nH]c5cc(OC)ccc5c4CCN3CC2CC(OC(=O)c2cc(OC)c(OC)c(OC)c2)C1OC (stereo not drawn) [Reserpine] 101
O=c1[nH]ccc2c(O)cccc12 [1,5-Isoquinolinediol] 87.9
C[N+](C)(C)CCO.[Cl-] [2-hydroxy-N,N,N-trimethylethanaminium chloride] 94.9
CCC(CCC(C)C1CCC2C3CC=C4CC(O)CCC4(C)C3CCC12C)C(C)C (stereo not drawn) 105
CCCCCCCCC(O)C=CC=CC=CC(O)CCCC(=O)O (stereo not drawn) [Leukotriene B3] 98.7
COC(=O)C(N)Cc1ccc(Cl)cc1.Cl (racemic) [DL-p-Chlorophenylalanine methyl ester hydrochloride] 107
O=[N+]([O-])c1cccc2c(Br)[nH]nc12 [3-Bromo-7-nitroindazole] 103
CCOC(=O)CN1C(=O)c2ccc3c4c(ccc(c24)C1=O)C(=O)N(CC(=O)OCC)C3=O 89.7
CCCCCC=CCC(O)C=CC=CCCC(=O)O [Tetranor-12(R)-HETE] 100
COc1cc2nc(N(C)CCCNC(=O)C3CCCO3)nc(N)c2cc1OC (stereo not drawn) [Alfuzosin] 97.7
Cl.NC(N)=NC(N)=Nc1cccc(Cl)c1 [1-(m-Chlorophenyl)-biguanide hydrochloride] 93.4
COc1ccc2c(c1)c(CC(=O)OCC(=O)O)c(C)n2C(=O)c1ccc(Cl)cc1 [Acemetacin] 95.4
